# Experimental data: PubChem BioAssay AID720566 (Broad Institute, 2013)
# Entries with a potency or affinity are not part of this list. Active and inactive are the calls of the source.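 The calls were made as follows: active = in all runs, an absorbance decrease of 25% or more of the average positive control decrease; inconclusive = runs conflict, with both active and inactive results; inactive = all runs inactive, opposite-direction effects included.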
# Biological target: Protein disulfide-isomerase A6 (Homo sapiens) (UniProt Q15084)
# Assay: reduced insulin turbidity driven by ERp5 (PDIA6) – biochemical, absorbance 650 nm, cherry-picked samples, dose response (AID 720566);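 also: negative values mean less insulin aggregation so ERp5 inhibition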
# Conditions: Recombinant ERp5 insulin aggregation; series mostly up to 35 µM; activity change, negative = inhibition: at the top concentration
# Sequence of Protein disulfide-isomerase A6 (Homo sapiens) (Q15084 whole entry, looked up): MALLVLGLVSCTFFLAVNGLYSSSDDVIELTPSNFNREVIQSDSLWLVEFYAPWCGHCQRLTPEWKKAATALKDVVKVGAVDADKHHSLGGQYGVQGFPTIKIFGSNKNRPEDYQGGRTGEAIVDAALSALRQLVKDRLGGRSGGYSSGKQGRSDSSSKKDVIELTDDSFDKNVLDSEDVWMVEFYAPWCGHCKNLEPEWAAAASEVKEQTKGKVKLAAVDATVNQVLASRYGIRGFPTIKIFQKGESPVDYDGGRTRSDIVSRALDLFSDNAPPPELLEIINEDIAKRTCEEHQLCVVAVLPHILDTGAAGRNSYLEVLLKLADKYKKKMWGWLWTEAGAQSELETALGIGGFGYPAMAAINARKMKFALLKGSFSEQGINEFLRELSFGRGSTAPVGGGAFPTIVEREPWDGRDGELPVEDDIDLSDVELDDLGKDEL
row,SMILES,"activity change, negative = inhibition"
1,C[C@@H]1CN([C@H](C)CO)C(=O)Cc2cc(NC(=O)c3ccncc3)ccc2O[C@H]1CN(C)S(=O)(=O)c1cn(C)cn1,2.41% [at 30 µM] (inactive)
2,COc1ccc(S(=O)(=O)N(C)C[C@@H]2Oc3ccc(NC(=O)c4ccncc4)cc3C(=O)N([C@H](C)CO)C[C@@H]2C)cc1,-5.69% (inactive)
3,O=C(Cc1ccc(NC(=O)C2CCCN(C(=O)C3CC3)C2)cc1)Nc1cccc(C(=O)N2CCCCC2)c1 (stereo unspecified),-9.63% (inactive)
4,C[C@@H]1CN([C@H](C)CO)C(=O)c2cccc(NC(=O)Nc3cccc4ccccc34)c2O[C@H]1CN(C)C(=O)Nc1ccc(C(F)(F)F)cc1,-10.1% (inactive)
5,C[C@@H]1CN([C@H](C)CO)C(=O)c2cc(NC(=O)Nc3cccc4ccccc34)ccc2O[C@@H]1CN(C)C(=O)Nc1cccc2ccccc12,10.4% (inactive)
6,CCC(=O)Nc1ccc2c(c1)C(=O)N(C)[C@H]1CC[C@H](CC(=O)NCC3CC3)O[C@H]1CO2,-1.49% (inactive)
7,CCN(CC)S(=O)(=O)c1ccc2c(c1)N(CC(=O)NCCN1CCOCC1)C(=O)CO2,14.4% (inactive)
8,COCCNC(=O)c1ccccc1NS(=O)(=O)c1ccc(C)c([N+](=O)[O-])c1,25% (inactive)
9,CC(C)CC#Cc1cnc2c(c1)C(=O)N([C@H](C)CO)C[C@H](C)[C@H](CN(C)Cc1ccccc1C(=O)O)O2,-14% [at 30 µM] (inactive)
10,C[C@@H]1CCCCO[C@@H](CN(C)Cc2ccc(C(=O)Nc3ccccc3N)cc2)[C@@H](C)CN([C@H](C)CO)C(=O)c2cc(NS(=O)(=O)c3cccs3)ccc2O1,10.1% (inactive)
11,C[C@H]1CN([C@@H](C)CO)C(=O)c2cccc(NC(=O)Nc3cccc4ccccc34)c2O[C@@H]1CN(C)C(=O)Nc1ccc(C(F)(F)F)cc1,2.99% (inactive)
